Source: PubChem BioAssay (EPA / NIEHS)
“And” between values parts separate entries of the source, which are not always exact repeats. Identical values can stand only once. Records with an inconclusive call do not appear. A structure can be active in one record and inactive in another. The source made the active and inactive calls. How the source made its calls, unless noted: active means hit-call score of the fitted dose curve at least 0.9, where 1 is the maximum; inconclusive means response in the unintended direction; inactive means score below 0.9.

Key:
[1] = Tanguay_ZF_120hpf_AXIS_legacy: (Legacy) Oregon State University Tanguay Lab 120 Hour Post-fertilization zebrafish Assay for Body Axis Malformation (AID 2283635);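 on AC50: potency for an increased fraction of larvae scored with body axis malformation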
How it was run: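 Binary scoring of axis defects at 120 hpf under brightfield, fitted positive versus DMSO. Tropical 5D embryos, chorion removed by pronase at 4 hpf, were singly exposed in sealed, dark plates at 28C from 6 hpf; DMSO 0.64% final.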

[2] = Tanguay_ZF_120hpf_SNOU_legacy: (Legacy) Oregon State University Tanguay Lab 120 Hour Post-fertilization zebrafish Assay for Snout Malformation (AID 2283637)
How it was run: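 Binary snout-malformation call at 120 hpf in wild-type 5D embryos, chorion removed by pronase, under static exposure from 6 hpf at 28C (0.64% DMSO). Embryos dying by 24 or 120 hpf excluded.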

[3] = Tanguay_ZF_120hpf_JAW_legacy: (Legacy) Oregon State University Tanguay Lab 120 Hour Post-fertilization zebrafish Assay for Jaw Malformation (AID 2283638);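 on AC50: active means more embryos with jaw malformation than DMSO controls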
How it was run: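 Binary jaw-malformation call at 120 hpf by brightfield microscopy. Embryos (Tropical 5D strain, chorion removed at 4 hpf) were dosed statically at 6 hpf, one per well, at 28C with 0.64% DMSO. Embryos that died were not scored.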

[4] = Tanguay_ZF_120hpf_OTIC_legacy: (Legacy) Oregon State University Tanguay Lab 120 Hour Post-fertilization zebrafish Assay for Otic Vesicle Malformation (AID 2283639)
How it was run: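 Binary scoring of otic vesicle defects at 120 hpf in zebrafish (Tropical 5D) held under static exposure at 28C, sealed and shaded, with final DMSO 0.64%. Embryos dying by 24 or 120 hpf excluded; fitted positively against DMSO.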

[5] = Tanguay_ZF_120hpf_PFIN_legacy: (Legacy) Oregon State University Tanguay Lab 120 Hour Post-fertilization zebrafish Assay for Pectoral Fin Malformation (AID 2283648);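 further: each larva judged yes or no for fin defect by brightfield with dead larvae skipped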
How it was run: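 Pectoral fin malformation was recorded as a binary endpoint at 120 hpf in wild-type Tropical 5D larvae, which had been dechorionated and exposed statically from 6 hpf at 28C in 0.64% DMSO. Dead embryos were excluded.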

[6] = Tanguay_ZF_120hpf_CFIN_legacy: (Legacy) Oregon State University Tanguay Lab 120 Hour Post-fertilization zebrafish Assay for Caudal Fin Malformation (AID 2283649)
How it was run: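 Binary brightfield scoring of caudal fin defects at 120 hpf after static, light-shielded exposure at 28C from 6 hpf. Tropical 5D embryos, chorion removed with pronase at 4 hpf, final DMSO 0.64%.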

[7] = Tanguay_ZF_120hpf_PIG_legacy: (Legacy) Oregon State University Tanguay Lab 120 Hour Post-fertilization zebrafish Assay for Pigmentation Malformation (AID 2283650)
How it was run: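 Pigment malformation recorded as a binary call at 120 hpf in zebrafish (Tropical 5D) exposed singly from 6 hpf after pronase dechorionation. Static, sealed, 28C exposure, 0.64% DMSO; mortality excludes scoring; positive-direction fit against DMSO.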

[8] = Tanguay_ZF_120hpf_SWIM_legacy: (Legacy) Oregon State University Tanguay Lab 120 Hour Post-fertilization zebrafish Assay for Swim Bladder Malformation (AID 2283654);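 further: swim bladder malformation in each larva scored yes or no under brightfield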
How it was run: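 Scoring is binary for swim bladder defects at 120 hpf, by brightfield inspection of zebrafish larvae. Embryos were exposed singly from 6 hpf after pronase dechorionation, at 28C with 0.64% DMSO; mortality excluded scoring.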

[9] = Tanguay_ZF_120hpf_TRUN_legacy: (Legacy) Oregon State University Tanguay Lab 120 Hour Post-fertilization zebrafish Assay for Truncated Body (AID 2283655)
How it was run: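 Binary presence/absence of truncated body is recorded at 120 hpf by brightfield, with non-mortality endpoints skipped after death. Exposure is static from 6 hpf in sealed dark plates at 28C, using dechorionated wild-type zebrafish, 0.64% DMSO.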

[10] = read-out: ABC Transporter (ABCB1), ABCB1 (gene 5243); experiment: CLD_ABCB1_6hr: CellzDirect (CLD) Gene Expression Assay for ABC Transporter (ABCB1) at 6 hours (AID 2283659);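 further: hits raise ABCB1 transcript above the DMSO vehicle baseline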
How it was run: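 ABCB1 transcript measured by quantitative nuclease protection assay, chemiluminescent read-out, 6 h after dosing human hepatocyte cultures (0.2% DMSO vehicle, daily redosing). Activity fitted as increase over DMSO baseline; cytotoxicity flagged by phase-contrast morphology.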

[11] = read-out: Broad substrate specificity ATP-binding cassette transporter ABCG2 (Homo sapiens) (UniProt Q9UNQ0); experiment: CLD_ABCG2_6hr: CellzDirect (CLD) Gene Expression Assay for ABC Transporter (ABCG2) at 6 hours (AID 2283660)
How it was run: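 ABCG2 mRNA induction measured by qNPA chemiluminescence in human primary hepatocyte cultures, 6 h post-dose. Chemicals tested at several concentrations against a 0.2% DMSO vehicle; positive-direction fit relative to DMSO.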

[12] = read-out: xenobiotic metabolism (CYP1A1), CYP1A1 (gene 1543); experiment: CLD_CYP1A1_6hr: CellzDirect (CLD) Gene Expression Assay for xenobiotic metabolism (CYP1A1) at 6 hours (AID 2283661);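 on AC50: potency for transcript induction above DMSO vehicle baseline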
How it was run: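 Read-out 6 h post-dose: qNPA chemiluminescent quantitation of transcript induction against 0.2% DMSO. Cells were cultured primary human hepatocytes from two separate donor preparations; phase-contrast morphology annotated apparent cytotoxicity.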

[13] = read-out: xenobiotic metabolism (CYP1A2), CYP1A2 (gene 1544); experiment: CLD_CYP1A2_6hr: CellzDirect (CLD) Gene Expression Assay for xenobiotic metabolism (CYP1A2) at 6 hours (AID 2283663);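 on AC50: potency is for induction meaning a rise in mRNA above DMSO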
How it was run: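 mRNA levels quantified by quantitative nuclease protection assay with chemiluminescence, 6 h after dosing human primary hepatocyte cultures (two donors) across several concentrations, vehicle 0.2% DMSO. Induction fitted upward versus DMSO; phase-contrast cytotoxicity annotated.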

[14] = read-out: solute carrier (SLC22A6), SLC22A6 (gene 9356); experiment: LTEA_HepaRG_SLC22A6: Life Technologies and Expression Analysis (LTEA) Assay for solute carrier (SLC22A6) using HepaRG (AID 2283653; active means hit-call score of the fitted dose curve at least 0.9, where 1 is the maximum; inactive means score below 0.9); conditions: mRNA level, 48 h; actives raise or lower the signal
How it was run: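 SLC22A6 transcript was measured by TaqMan qRT-PCR, normalized to three housekeeping genes, after 48 h duplicate exposure of HepaRG cells (100 uM top, half-log steps, 0.5% DMSO); bidirectional fit against vehicle.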

[15] = read-out: solute carrier (SLC10A1), SLC10A1 (gene 6554); experiment: LTEA_HepaRG_SLC10A1: Life Technologies and Expression Analysis (LTEA) Assay for solute carrier (SLC10A1) using HepaRG (AID 2283657; active means hit-call score of the fitted dose curve at least 0.9, where 1 is the maximum; inactive means score below 0.9); conditions: mRNA level, 48 h; actives raise or lower the signal
How it was run: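 SLC10A1 transcript measured by TaqMan qRT-PCR, housekeeping-normalised, after 48 h chemical treatment of human HepaRG cells. Eight concentrations (half-log, max 100 uM, 0.5% DMSO vehicle) in duplicate; fitted bidirectionally against DMSO baseline.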

[16] = read-out: matrix metalloproteinase-1 (MMP1), MMP1 (gene 4312); experiment: LTEA_HepaRG_MMP1: Life Technologies and Expression Analysis (LTEA) Assay for matrix metalloproteinase-1 (MMP1) using HepaRG (AID 2283658; active means hit-call score of the fitted dose curve at least 0.9, where 1 is the maximum; inactive means score below 0.9); conditions: mRNA level, 48 h; actives raise or lower the signal
How it was run: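 qRT-PCR (TaqMan, Fluidigm arrays) of MMP1 transcript, normalized against three housekeeping genes and fitted in both directions relative to 0.5% DMSO vehicle. Human HepaRG cultures received duplicate 48 h exposures across 8 points, highest 100 uM with half-log steps.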

[17] = test system: Thyroperoxidase (TPO), gene 54314; experiment: CCTE_Simmons_AUR_rTPO: CCTE's Amplex UltraRed Assay for Thyroperoxidase (TPO) Inhibition, Simmons Lab (AID 2283662);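 on AC50: potency for loss of signal meaning inhibition of peroxidase activity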
How it was run: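 Cell-free peroxidase activity assay using rat thyroid gland microsomes with excess H2O2 (300 uM) and 25 uM Amplex UltraRed. Compounds tested from 5 nM to 87.5 uM; fluorescence measured after 30 min at 37C, analysed relative to DMSO baseline.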

[18] = Tanguay_ZF_120hpf_PE_legacy: (Legacy) Oregon State University Tanguay Lab 120 Hour Post-fertilization zebrafish Assay for Pericardial Edema (AID 2283640);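 further: potency for increased incidence of pericardial edema versus DMSO baseline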
How it was run: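 Scoring was binary, by brightfield microscopy at 120 hpf, and skipped where mortality occurred. Wild-type embryos were kept under sealed, foil-covered static exposure at 28C in 0.64% (vol/vol) DMSO.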

[19] = read-out: kallikrein-3 (KLK3), KLK3 (gene 354); experiment: LTEA_HepaRG_KLK3: Life Technologies and Expression Analysis (LTEA) Assay for kallikrein-3 (KLK3) using HepaRG (AID 2283652; active means hit-call score of the fitted dose curve at least 0.9, where 1 is the maximum; inactive means score below 0.9); conditions: mRNA level, 48 h; actives raise or lower the signal
How it was run: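 KLK3 transcript levels were measured by TaqMan qRT-PCR with normalisation to three housekeeping genes. HepaRG cultures received chemicals for 48 h at up to 100 uM (half-log, 8 points, 0.5% DMSO vehicle), fitted in both directions against DMSO.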

Measured: AC50

Broad substrate specificity ATP-binding cassette transporter ABCG2 (Homo sapiens), sequence (Q9UNQ0 whole entry, looked up): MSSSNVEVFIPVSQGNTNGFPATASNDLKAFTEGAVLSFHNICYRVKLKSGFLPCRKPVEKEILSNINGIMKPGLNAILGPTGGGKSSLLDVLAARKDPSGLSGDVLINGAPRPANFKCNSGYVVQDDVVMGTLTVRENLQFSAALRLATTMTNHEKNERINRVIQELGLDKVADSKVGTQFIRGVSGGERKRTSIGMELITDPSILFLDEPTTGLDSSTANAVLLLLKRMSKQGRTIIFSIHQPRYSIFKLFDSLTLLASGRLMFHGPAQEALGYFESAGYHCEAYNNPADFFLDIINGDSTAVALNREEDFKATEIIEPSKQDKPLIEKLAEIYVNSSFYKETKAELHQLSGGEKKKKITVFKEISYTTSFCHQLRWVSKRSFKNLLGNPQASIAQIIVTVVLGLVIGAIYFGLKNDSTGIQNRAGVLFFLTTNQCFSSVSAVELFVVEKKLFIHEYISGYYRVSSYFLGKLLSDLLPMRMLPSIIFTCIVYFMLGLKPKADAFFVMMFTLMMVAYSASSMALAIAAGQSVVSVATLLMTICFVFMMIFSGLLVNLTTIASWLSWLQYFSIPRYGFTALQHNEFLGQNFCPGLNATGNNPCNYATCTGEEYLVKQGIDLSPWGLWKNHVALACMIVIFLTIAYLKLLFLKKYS

CCC(C)(C)C(=O)OC1=C(c2ccc(Cl)cc2Cl)C(=O)OC12CCCCC2
inactive: [1] | [2] | [3] | [4] | [5] | [6] | [7] | [8] | [9] | [10] | [11]

CNC(=O)Oc1ccccc1OC(C)C
inactive: [1] | [2] | [3] | [4] | [5] | [6] | [7] | [8] | [9] | [10] | [11] | [12] | [13]

ClC1C(Cl)C(Cl)C(Cl)C(Cl)C1Cl (stereo not drawn)
inactive: [1] | [2] | [3] | [4] | [5] | [6] | [7] | [14] | [8] | [9] | [15] | [16] | [10] | [11] | [12]

O=C(O)C(F)(F)C(F)(F)C(F)(F)C(F)(F)C(F)(F)C(F)(F)C(F)(F)F
inactive: [1] | [2] | [3] | [4] | [5] | [6] | [7] | [8] | [9] | [10] | [11] | [12]

COc1nn(CSP(=S)(OC)OC)c(=O)s1
inactive: [1] | [2] | [3] | [4] | [5] | [6] | [7] | [8] | [9]
active: [12] 1.25 µM | [17] 3.7 µM | [13] 2.89 µM

Oc1cc(Cl)ccc1Oc1ccc(Cl)cc1Cl
inactive: [1] | [2] | [3] | [4] | [5] | [6] | [7] | [8] | [9] | [10] | [12] | [17]
active: [17] 36.3 µM and 21.6 µM and 43.6 µM

CC(C)(C)C(O)C(Oc1ccc(Cl)cc1)n1cncn1 (stereo not drawn)
inactive: [2] | [3] | [6] | [7] | [8] | [9] | [10] | [11] | [13]
active: [1] 40.7 µM and 31.9 µM and 48.1 µM | [2] 33.7 µM and 47.3 µM | [3] 32 µM and 51.8 µM | [4] 46.2 µM and 33 µM and 45.3 µM | [5] 47.2 µM and 33.2 µM and 39.7 µM | [6] 40.7 µM | [7] 44.2 µM and 47.8 µM | [8] 47.1 µM | [9] 32.2 µM and 47.2 µM | [12] 1.55 µM

CCc1ccc(C(=O)NN(C(=O)c2cc(C)cc(C)c2)C(C)(C)C)cc1
inactive: [1] | [2] | [3] | [4] | [5] | [6] | [7] | [8] | [9] | [10] | [11]
active: [12] 7.56 µM | [13] 33.7 µM

COP(=S)(OC)Oc1ccc([N+](=O)[O-])cc1
active: [12] 2.88 µM | [17] 4.82 µM | [13] 3.16 µM
inactive: [1] | [2] | [3] | [4] | [5] | [6] | [7] | [8] | [9] | [10] | [11]

Oc1ccc(Cl)cc1Cc1ccccc1
active: [17] 12.7 µM
inactive: [1] | [2] | [3] | [4] | [5] | [6] | [7] | [8] | [9] | [10] | [11] | [12]

CN1CSC(=S)N(C)C1
inactive: [4] | [5] | [7] | [19] | [14] | [8] | [9] | [15] | [16] | [10] | [11] | [12] | [13]
active: [1] 21.3 µM | [2] 24.9 µM | [3] 8.18 µM | [18] 35 µM | [17] 6.52 µM
